PubChem BioAssay
Active and inactive are the calls of the source.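 Rule for the calls, unless noted: active = inhibition above 20% together with a positive visual image hit; inconclusive = visual image hit but inhibition not above 20%; inactive = no visual image hit.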

How the values were obtained:
[1] = inhibitors of TNFa-induced NFkB p65 translocation, primary screen, imaging, HUVEC, MLSMR starter and 10KST1 sets (AID 438); details: HUVEC TNFa-induced p65 nuclear translocation; cell count: measured here: nuclei count (cytotoxicity indicator), at 2.08 µM; inhibition: at 2 µM, stronger effect = higher value, 0% TNFa-plus-vehicle, 100% no-TNFa wells;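 note: compound added about 3h40 before a 20 min TNFalpha stimulation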;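 for inhibition: signal is the nuclear over cytoplasmic p65 intensity ratio per well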
[2] = inhibitors of mutant huntingtin aggregation, primary screen, imaging, exon1htt(103Q)mCFP cells, high-content imaging (AID 483;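 active = visual image review flags a hit and inhibition of aggregation exceeds 20%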;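 note: compound exposure lasted 3 days before fixation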;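 for nuclei count: percent of the per-plate median nuclei count of sample wells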); details: exon1htt(103Q)mCFP cell line, aggregate imaging, at 2 µM; inhibition of aggregation: stronger effect = higher value; nuclei count: measured here: cell count, toxicity
[3] = inhibitors of E-selectin induction by TNFa, primary screen, imaging, HUVEC, immunofluorescence, MLSMR starter and 10KST1 sets (AID 487;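 active = visually confirmed hit in the image check and inhibition above 20%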;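 for inhibition: signal is fraction of cell area covered by stained E-selectin grains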;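 for nuclei count: 100% = median nuclei count of all wells on the same plate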); details: HUVEC TNFalpha-induced E-selectin immunofluorescence imaging, at 2 µM; inhibition: stronger effect = higher value; nuclei count: measured here: cell number, toxicity
[4] = target: Voltage-gated potassium channel subunit beta-2 (Rattus norvegicus) (UniProt P62483); assay: KvBeta enzyme negative modulators, primary screen, biochemical, NADPH fluorescence (AID 622;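 active = fluorescence slope higher than the sample average by over 3 SD, cut at about -0.22 in these data, passing the limit was not always enough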;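 note: slope of raw intensity against log time taken from 70 to 1610 s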); details: recombinant KvBeta, 4-cyanobenzaldehyde reduction, at 10 µM, stronger effect = higher value
[5] = target: Voltage-gated potassium channel subunit beta-2 (Rattus norvegicus) (UniProt P62483); assay: KvBeta positive modulators, primary screen, biochemical, NADPH fluorescence (AID 623;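 active = NADPH fluorescence slope more negative than the mean of all samples by about 3 SD, 99.7% confidence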;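 note: fluorescence intensity change per second fitted from 20 to 320 s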); details: Recombinant KvBeta, NADPH fluorescence decrease slope, 10 min; at 10 µM; stronger effect = lower value
[6] = target: Muscarinic acetylcholine receptor M4 (Homo sapiens) (UniProt P08173); assay: compounds altering M4/GIRK thallium flux, either direction, primary screen, M4 allosteric agonist project, cell-based, HEK293 M4/GIRK, BTC-AM (AID 625;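 active = fluorescence slope after compound addition differing from the mean of all tested samples at 99.7% confidence, mostly higher but some lower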;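 note: thallium influx through GIRK channels coupled to M4 in HEK293 cells with BTC-AM dye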); details: at 10 µM, actives lie on both sides
[7] = inhibitors of Sendai virus-induced IRF3 signaling, primary screen, TLR/RLR signaling modifier project, cell-based, Sendai virus stimulus, luciferase, 10K MLSCN set (AID 602276;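 active = inhibition at or above 50% at 10 µM; inactive = inhibition below 50%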;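 note: firefly luciferase from ISG56 promoter only with Renilla not read in this screen; 0% = Sendai virus plus DMSO and 100% = medium plus DMSO without virus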); details: HEK293 RL24 IRF3 luciferase reporter, at 10 µM, stronger effect = higher value
[8] = inhibitors of poly I:C-induced TLR3 signaling, primary screen, cell-based, poly I:C stimulus, luciferase, 10K MLSCN set (AID 602277;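 active = inhibition of the reporter signal at or above 50%; inactive = inhibition below 50%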); details: HEK293-TLR3 RL24 IRF3 luciferase reporter, at 10 µM, stronger effect = higher value
[9] = DUSP6 inhibitors restoring Erk phosphorylation by chemical complementation, primary imaging in DUSP6-transfected HeLa (AID 609;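 active = compounds giving at least 50% inhibition in the cell-based MKP-3 phosphatase rescue imaging test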;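 for inhibition: phospho-Erk level distribution per well compared with pooled transfected vehicle control wells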); details: HeLa MKP-3 transfected, phospho-Erk imaging KS statistic, at 10 µM, cells stimulated with TPA for 15 min
[10] = target: Dual specificity protein phosphatase 6 (Homo sapiens) (UniProt Q16828); assay: as above; details: HeLa MKP-3 transfected, phospho-Erk imaging KS statistic; at 10 µM; stronger effect = higher value; cells stimulated with TPA for 15 min
[11] = target: Alpha-2C adrenergic receptor (Homo sapiens) (UniProt P18825); assay: modulators of alpha2C/GIRK thallium flux, primary screen, cell-based, HEK293 alpha2C/GIRK1/2 (AID 624;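 active = fluorescence slope after compound addition differing from the mean of all screened samples at 99.7% confidence, in either direction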;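 note: slope of fluorescence ratio to pre-addition baseline per second over 15 to 24 s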); details: thallium flux BTC fluorescence, at 10 µM, actives lie on both sides
Alpha-2C adrenergic receptor (Homo sapiens), sequence (P18825 whole entry, looked up): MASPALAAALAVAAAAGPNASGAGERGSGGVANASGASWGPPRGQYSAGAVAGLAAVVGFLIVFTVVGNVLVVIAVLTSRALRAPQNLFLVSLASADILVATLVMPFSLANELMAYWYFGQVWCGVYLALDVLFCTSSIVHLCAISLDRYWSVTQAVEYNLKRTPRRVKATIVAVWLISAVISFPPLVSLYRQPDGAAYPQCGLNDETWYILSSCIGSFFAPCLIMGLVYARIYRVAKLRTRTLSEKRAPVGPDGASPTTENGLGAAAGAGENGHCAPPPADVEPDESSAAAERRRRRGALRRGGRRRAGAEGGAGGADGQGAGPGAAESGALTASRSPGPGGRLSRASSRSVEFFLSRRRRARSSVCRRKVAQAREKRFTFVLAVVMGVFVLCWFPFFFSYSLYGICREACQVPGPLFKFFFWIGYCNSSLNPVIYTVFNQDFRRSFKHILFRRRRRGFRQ

Muscarinic acetylcholine receptor M4 (Homo sapiens), sequence (P08173 whole entry, looked up): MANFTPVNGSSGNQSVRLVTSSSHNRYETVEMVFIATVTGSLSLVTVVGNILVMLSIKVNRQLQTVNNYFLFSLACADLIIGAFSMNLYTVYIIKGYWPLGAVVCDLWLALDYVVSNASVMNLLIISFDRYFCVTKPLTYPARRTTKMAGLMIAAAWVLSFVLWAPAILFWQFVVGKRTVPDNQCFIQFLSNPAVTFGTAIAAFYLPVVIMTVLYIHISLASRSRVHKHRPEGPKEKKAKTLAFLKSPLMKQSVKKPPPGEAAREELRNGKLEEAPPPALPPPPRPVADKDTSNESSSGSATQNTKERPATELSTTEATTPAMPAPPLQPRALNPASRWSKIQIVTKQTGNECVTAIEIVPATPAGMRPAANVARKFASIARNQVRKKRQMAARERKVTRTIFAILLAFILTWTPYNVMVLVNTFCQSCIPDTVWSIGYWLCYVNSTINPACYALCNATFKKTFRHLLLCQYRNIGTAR
Voltage-gated potassium channel subunit beta-2 (Rattus norvegicus), sequence (P62483 whole entry, looked up): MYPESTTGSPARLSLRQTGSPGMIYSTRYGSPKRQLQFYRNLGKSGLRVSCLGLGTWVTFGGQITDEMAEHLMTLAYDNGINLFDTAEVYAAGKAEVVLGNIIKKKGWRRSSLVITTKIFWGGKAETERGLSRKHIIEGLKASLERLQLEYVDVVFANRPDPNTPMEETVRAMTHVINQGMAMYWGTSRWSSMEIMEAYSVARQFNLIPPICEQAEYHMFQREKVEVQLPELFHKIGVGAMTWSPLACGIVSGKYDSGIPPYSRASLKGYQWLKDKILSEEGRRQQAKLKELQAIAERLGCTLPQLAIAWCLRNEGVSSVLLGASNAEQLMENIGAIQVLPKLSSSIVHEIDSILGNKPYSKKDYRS
Dual specificity protein phosphatase 6 (Homo sapiens), sequence (Q16828 whole entry, looked up): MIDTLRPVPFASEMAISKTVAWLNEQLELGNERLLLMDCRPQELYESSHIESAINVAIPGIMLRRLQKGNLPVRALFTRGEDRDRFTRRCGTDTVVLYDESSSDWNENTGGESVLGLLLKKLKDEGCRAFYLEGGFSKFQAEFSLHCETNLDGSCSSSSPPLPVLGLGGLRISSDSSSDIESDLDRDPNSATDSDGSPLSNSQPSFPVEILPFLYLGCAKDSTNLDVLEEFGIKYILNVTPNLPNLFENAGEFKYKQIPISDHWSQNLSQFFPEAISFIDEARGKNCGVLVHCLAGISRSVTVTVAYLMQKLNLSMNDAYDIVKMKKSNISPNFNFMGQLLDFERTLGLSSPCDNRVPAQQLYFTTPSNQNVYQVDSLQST

CC(CN1CCOCC1)(NS(=O)(=O)c1ccccc1)c1ccccc1 (stereo unspecified)
cell count [1]: 460
inhibition [1]: -12% (inactive)
inhibition of aggregation [2]: 10.4% (inactive)
nuclei count [2]: 85.8%
inhibition [3]: 8% (inactive)
nuclei count [3]: 111%
fluorescence slope [4]: -0.576 (inactive)
NADPH fluorescence slope [5]: -4.5e-06 (inactive)
fluorescence slope [6]: 0.00534 (inactive)
inhibition [7]: 4.38% (inactive)
inhibition [8]: 7.26% (inactive)

CC(C)[N+]1(C)[C@@H]2CC[C@H]1CC(OC(=O)C(CO)c1ccccc1)C2 (stereo partly specified)
cell count [1]: 466
inhibition [1]: -3.8% (inactive)
inhibition [3]: -89.2% (inactive)
nuclei count [3]: 94.7%
z-score ([9]; measured here: cell density z-score): 1.04
z-score ([9]; measured here: nuclear c-Myc green intensity z-score): -0.0729
z-score ([9]; measured here: nuclear pErk red intensity z-score, stronger effect = higher value): -1.49
inhibition [10]: 25.7% (inactive)
fluorescence slope [4]: -0.497 (inactive)
NADPH fluorescence slope [5]: -5.7e-05 (inactive)
slope [11]: 0.00449 (inactive)
inhibition [7]: -5.72% (inactive)
inhibition [8]: 28.4% (inactive)

Cn1ccnc1C(O)c1ccco1 (stereo unspecified)
cell count [1]: 722
inhibition [1]: 3.3% (inactive)
inhibition of aggregation [2]: -15.7% (inactive)
nuclei count [2]: 97.2%
inhibition [3]: -146% (inactive)
nuclei count [3]: 129%
fluorescence slope [4]: -0.422 (inactive)
NADPH fluorescence slope [5]: 2.5e-05 (inactive)
fluorescence slope [6]: 0.00477 (inactive)
inhibition [7]: 15.2% (inactive)
inhibition [8]: 13.2% (inactive)

CCOCCCNC(=O)CCNS(=O)(=O)c1ccc(C)cc1
cell count [1]: 547
inhibition [1]: -15% (inactive)
inhibition of aggregation [2]: -10.7% (inactive)
nuclei count [2]: 90.3%
fluorescence slope [4]: -0.411 (inactive)
NADPH fluorescence slope [5]: -3.1e-05 (inactive)
slope [11]: 0.00305 (inactive)
inhibition [7]: -17.9% (inactive)
inhibition [8]: 22.8% (inactive)

COc1cc(Cn2c(C(=O)O)cc3sccc32)cc(OC)c1OC
cell count [1]: 434
inhibition [1]: 8.6% (inactive)
inhibition of aggregation [2]: 2.5% (inactive)
nuclei count [2]: 98.8%
nuclei count [3]: 140%
fluorescence slope [4]: -0.562 (inactive)
NADPH fluorescence slope [5]: -0.000122 (inactive)
fluorescence slope [6]: 0.00343 (inactive)
inhibition [7]: 14.9% (inactive)
inhibition [8]: 20.9% (inactive)

Cc1cc(NC(=O)COc2ncnc3sc(C)c(C)c23)no1
cell count [1]: 418
inhibition [1]: 1.3% (inactive)
inhibition of aggregation [2]: -2.1% (inactive)
nuclei count [2]: 100%
nuclei count [3]: 153%
fluorescence slope [4]: -0.568 (inactive)
NADPH fluorescence slope [5]: -2.9e-05 (inactive)
fluorescence slope [6]: 0.00692 (inactive)
inhibition [7]: 21% (inactive)
inhibition [8]: 21.4% (inactive)

NC(=O)c1oc2ccc(Cl)cc2c1NC(=O)CN1CCOCC1
cell count [1]: 436
inhibition [1]: 2.7% (inactive)
inhibition of aggregation [2]: 3.6% (inactive)
nuclei count [2]: 112%
inhibition [3]: -114% (inactive)
nuclei count [3]: 123%
fluorescence slope [4]: -0.53 (inactive)
NADPH fluorescence slope [5]: -5.2e-05 (inactive)
fluorescence slope [6]: 0.00578 (inactive)
inhibition [7]: 4.86% (inactive)
inhibition [8]: 1.98% (inactive)

Cc1ccccc1-c1nc2ccccc2c(=O)n1C1CCS(=O)(=O)C1 (stereo unspecified)
cell count [1]: 368
inhibition [1]: 3.8% (inactive)
inhibition of aggregation [2]: -7.2% (inactive)
nuclei count [2]: 110%
inhibition [3]: -4.7% (inactive)
nuclei count [3]: 102%
fluorescence slope [4]: -0.614 (inactive)
NADPH fluorescence slope [5]: 9.6e-06 (inactive)
fluorescence slope [6]: 0.00582 (inactive)
inhibition [7]: 21% (inactive)
inhibition [8]: 31% (inactive)

COc1cccc(-c2cc(C(=O)Nc3cc(OC)c(OC)c(OC)c3)no2)c1
cell count [1]: 461
inhibition [1]: -4.5% (inactive)
inhibition of aggregation [2]: 1.1% (inactive)
nuclei count [2]: 55.1%
inhibition [3]: -12.3% (inactive)
nuclei count [3]: 97.2%
fluorescence slope [4]: -0.511 (inactive)
NADPH fluorescence slope [5]: -4.5e-05 (inactive)
slope [11]: 0.00712 (inactive)
inhibition [8]: -2.13% (inactive)

O=C(O)CC(C(=O)OCCOc1ccccc1)N1CCOCC1 (stereo unspecified)
cell count [1]: 504
inhibition [1]: 6.4% (inactive)
inhibition [3]: -77.1% (inactive)
nuclei count [3]: 109%

O=C1CC(=O)N(Cc2cccs2)C(=O)N1
cell count [1]: 336
inhibition [1]: 4.7% (inactive)
inhibition of aggregation [2]: 12.5% (inactive)
nuclei count [2]: 98.3%
nuclei count [3]: 116%
fluorescence slope [4]: -0.632 (inactive)
NADPH fluorescence slope [5]: 5.3e-05 (inactive)
fluorescence slope [6]: 0.00466 (inactive)
inhibition [7]: 1.08% (inactive)
inhibition [8]: 6.01% (inactive)

COc1ccc(N2CCN(c3oc(COc4ccccc4)nc3C#N)CC2)cc1
cell count [1]: 449
inhibition [1]: 9.4% (inactive)
inhibition of aggregation [2]: -7.4% (inactive)
nuclei count [2]: 102%
nuclei count [3]: 155%
fluorescence slope [4]: -0.602 (inactive)
NADPH fluorescence slope [5]: -9.8e-06 (inactive)
fluorescence slope [6]: 0.00622 (inactive)
inhibition [7]: 10.1% (inactive)
inhibition [8]: 3.38% (inactive)

Cc1cc(NC(=O)c2cnn3cccnc23)no1
cell count [1]: 467
inhibition [1]: 0.3% (inactive)
inhibition of aggregation [2]: 3.3% (inactive)
nuclei count [2]: 104%
inhibition [3]: -33.8% (inactive)
nuclei count [3]: 119%
fluorescence slope [4]: -0.613 (inactive)
NADPH fluorescence slope [5]: -4.3e-05 (inactive)
fluorescence slope [6]: 0.00996 (inactive)
inhibition [7]: -57.6% (inactive)
inhibition [8]: -124% (inactive)

COc1cccc(C(=O)Nc2cnc(NC(=O)c3ccco3)cc2C)c1
cell count [1]: 463
inhibition [1]: 12.5% (inactive)
inhibition of aggregation [2]: -2.9% (inactive)
nuclei count [2]: 98.1%
nuclei count [3]: 119%
fluorescence slope [4]: -0.567 (inactive)
NADPH fluorescence slope [5]: -5.3e-05 (inactive)
fluorescence slope [6]: 0.00623 (inactive)
inhibition [7]: 5.68% (inactive)
inhibition [8]: -23.5% (inactive)
